Laboratory results taken from the supplement of paper PMC3334620.
Whole data set: some 33,000 sequences, median “E-score (-0.5 to 0.5)” near -0.011, cut for the highest 2% near 0.28. For the sample, the highest values were picked, then their nearest neighbours and some sequences at random.

Biological target: T1, Gcr1 (UniProt P07261)
T1 sequence: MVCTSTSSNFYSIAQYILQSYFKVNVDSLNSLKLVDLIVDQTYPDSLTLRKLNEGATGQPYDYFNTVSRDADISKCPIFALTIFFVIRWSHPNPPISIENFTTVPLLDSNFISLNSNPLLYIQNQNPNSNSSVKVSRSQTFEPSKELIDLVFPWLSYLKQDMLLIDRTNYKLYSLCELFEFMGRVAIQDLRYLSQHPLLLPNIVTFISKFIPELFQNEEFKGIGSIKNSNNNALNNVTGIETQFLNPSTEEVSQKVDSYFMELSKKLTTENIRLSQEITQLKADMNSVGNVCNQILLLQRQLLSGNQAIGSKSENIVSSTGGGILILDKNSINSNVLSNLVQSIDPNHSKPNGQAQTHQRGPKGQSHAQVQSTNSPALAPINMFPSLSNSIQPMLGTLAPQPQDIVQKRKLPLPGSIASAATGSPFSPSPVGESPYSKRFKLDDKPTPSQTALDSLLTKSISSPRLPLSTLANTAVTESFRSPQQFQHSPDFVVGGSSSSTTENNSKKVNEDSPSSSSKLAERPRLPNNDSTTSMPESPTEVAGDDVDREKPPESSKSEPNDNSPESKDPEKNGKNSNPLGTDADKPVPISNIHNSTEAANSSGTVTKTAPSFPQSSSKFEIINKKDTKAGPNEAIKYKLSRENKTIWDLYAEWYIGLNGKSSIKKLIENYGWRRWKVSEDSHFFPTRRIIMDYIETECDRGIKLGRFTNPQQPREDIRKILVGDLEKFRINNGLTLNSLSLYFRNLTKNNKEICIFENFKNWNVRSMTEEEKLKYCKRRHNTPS
Assay: PBM E-score (8-mer binding enrichment) (E-score (-0.5 to 0.5)); higher = stronger / more preferred TF binding
Conditions: protein concentration: 100 nM; construct: GST-full length
Outline: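 Masliner-normalised scans of fluorescent anti-GST signal were the basis for scoring. That signal came from GST-tagged yeast transcription factors applied at about 100-200 nM to double-stranded universal all-10-mer Agilent arrays on fresh or once-stripped slides. Each ungapped eight-base word, pooled with its reverse complement, received an E-score from the Universal PBM Analysis Suite.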

| Sequence | PBM E-score |
| --- | --- |
| AGGCCCCG | 0.0239 |
| CAGCTCGC | -0.117 |
| GGATCCCA | 0.391 |
| GCAGAAGC | 0.0881 |
| GACGGCGC | -0.0687 |
| ACCGGACT | -0.0693 |
| ATTAGACA | 0.0379 |
| GATTCCTA | 0.439 |
| GAGCACCC | 0.329 |
| GAATGGCA | -0.0438 |
| GTTTACCA | -0.022 |
| AGGCATCG | 0.0175 |
| CCCCACAC | 0.108 |
| AGTGGCTC | 0.218 |
| ATGAAGCC | 0.145 |
| CAAGCCGC | -0.00721 |
| CCCGAAAG | 0.224 |
| AAGTTCCT | 0.163 |
| AGGAATAC | 0.0815 |
| AAAAGCCC | -0.194 |
| CAGAACCC | 0.208 |
| AGGGATCA | -0.054 |
| CCAGATTA | 0.233 |
| ACAAGAAG | 0.415 |
| AAGCGTCA | -0.0114 |

| Sequence | PBM E-score |
| --- | --- |
| CAGGCCAG | -0.207 |
| CATGGAAG | -0.0984 |
| GGACCGAA | 0.0294 |
| AAAGAATA | -0.0583 |
| CTGTTGGA | 0.103 |
| AGCTTCTG | 0.245 |
| ATAGATTC | 0.114 |
| ATAATTAT | 0.297 |
| ACTGGAAT | 0.415 |
| GGACGCTA | 0.363 |
| CATCACGG | -0.01 |
| TCATTGGA | -0.0473 |
| AAGTGGTA | 0.176 |
| ATGGCTTC | 0.3 |
| CATTAAAA | 0.306 |
| AAGAACCT | 0.2 |
| AGAAGCCC | 0.386 |
| CGCAGCTC | 0.09 |
| ATAGCTGC | 0.285 |
| ACGCTTCC | 0.313 |
| CGGATCCC | 0.341 |
| AACAGGAC | 0.162 |
| GGGGCACC | 0.351 |
| GAGAAGCA | 0.111 |
| GCAGGCCC | -0.133 |

| Sequence | PBM E-score |
| --- | --- |
| TTCCACAA | 0.347 |
| CGCGAACA | -0.00841 |
| GCCAGCCC | -0.0556 |
| CTGGCGCA | -0.119 |
| CAACGCAC | -0.152 |
| AGTTGAAT | -0.0577 |
| CTGTGGGC | 0.0855 |
| GATTTCAC | -0.0263 |
| GAGGAAGC | 0.391 |
| CCACAATA | 0.3 |
| AGTCCGTG | -0.0968 |
| CCGATACA | 0.0692 |
| CAGCTTGC | -0.267 |
| ATGGATAG | -0.00601 |
| CGCCAAAG | 0.0195 |
| ATCCAATA | 0.303 |
| AGAGGGAA | -0.176 |
| CCCACTTA | 0.0227 |
| GTCCGTAA | 0.215 |
| CGAACCAA | -0.0751 |
| CGCGTCTA | 0.137 |
| CAGGCGCA | -0.0694 |
| GGAACCCA | 0.394 |
| TATAGGAA | 0.318 |
| CTGTTGAA | 0.0369 |

| Sequence | PBM E-score |
| --- | --- |
| CATTGAAG | -0.12 |
| GTTCTAAA | 0.0776 |
| CTGGCATA | 0.0454 |
| CCCCAGAA | 0.288 |
| ACCGACGC | -0.0878 |
| ACCAGGAA | 0.0492 |
| ATGCCGGA | 0.215 |
| TCTTCCAA | -0.0111 |
| ACCGCCTC | -0.14 |
| ATGCATCA | -0.0769 |
| GAATCCCA | 0.367 |
| AGTTTCAT | 0.116 |
| CGAGTGCC | -0.132 |
| ACAGCCGC | -0.0946 |
| TCCACTCA | 0.189 |
| CCCACTAA | 0.241 |
| GCTGGTCA | -0.151 |
| AATGGGAT | 0.28 |
| GCCTTCGA | -0.126 |
| CAAGCGCG | -0.0724 |
| ATGGATCC | 0.278 |
| ATAGAGGG | 0.137 |
| ACTGTATC | -0.275 |
| GCCGTCCC | -0.0711 |
| CCTAGAGG | 0.0618 |

| Sequence | PBM E-score |
| --- | --- |
| GGGTTCAA | -0.101 |
| ACTGCCAT | 0.0395 |
| GACTGGAA | 0.325 |
| ACCACTCA | -0.067 |
| CAATCTGG | -0.0284 |
| GGTGCCCA | 0.382 |
| AAAGGGTT | -0.0414 |
| TGGTGGAA | 0.124 |
| AGTGGCTA | -0.0284 |
| CAATGGCA | -0.159 |
| CTAGGAAC | 0.149 |
| AGCATCCC | 0.33 |
| ACTCGTTC | -0.0676 |
| AACCAGAG | 0.0777 |
| CCGAATCC | 0.133 |
| GCGTTCAC | 0.00885 |
| AGCTTCGA | 0.0125 |
| ACTAAATC | 0.0396 |
| AGCGTCTG | 0.175 |
| CACGAAGC | 0.311 |
| CATGCCTC | -0.101 |
| GGCAGCCA | 0.422 |
| AAATTGTG | -0.0559 |
| GCAGATTA | 0.0499 |
| CATTCCCA | 0.103 |

| Sequence | PBM E-score |
| --- | --- |
| GAGCAGCC | 0.217 |
| ATAGGAAC | 0.319 |
| ACAAGACC | -0.0386 |
| ACAGGACG | 0.26 |
| AGCAGCAA | 0.0994 |
| CCATAGGC | -0.00913 |
| GATGCGGA | 0.033 |
| CGTGGGCC | -0.23 |
| GAGGTTCC | 0.269 |
| TGCTCCCA | -0.0935 |
| AAAAGAAC | -0.0325 |
| CGGTATCA | -0.0496 |
| CATACCGA | 0.0765 |
| ATGGCATC | 0.175 |
| AGGGCACC | 0.13 |
| AGCTCTAA | -0.108 |
| ACCTATAG | 0.161 |
| AAATCTGC | 0.0369 |
| CCAAAGGC | -0.185 |
| ACGAAACG | -0.14 |
| AACGAGGG | 0.0827 |
| AACAATGT | 0.0351 |
| GCTACTCC | 0.0342 |
| AGCATCTA | 0.319 |
| AGGCCAGC | -0.196 |

| Sequence | PBM E-score |
| --- | --- |
| ACATCCAC | 0.133 |
| CACCTGCC | -0.127 |
| CGGCACCG | 0.143 |
| AAGGAACG | -0.0671 |
| CTAGACGC | 0.0428 |
| CCCCGCCC | 0.338 |
| CCCCTGTA | 0.284 |
| ACACGCCT | -0.087 |
| AGTAGACT | -0.048 |
| TAGAAGAA | 0.352 |
| ATGGATGC | 0.389 |
| CTGTTCCC | -0.0872 |
| CCGGCATC | 0.38 |
| AGCGTCCC | 0.347 |
| ACGACGGG | 0.00739 |
| ACACTGAG | -0.126 |
| TGGCTGAA | 0.0392 |
| ACGAACCT | -0.0495 |
| CCTTCGTA | 0.00994 |
| ACAGGAAC | 0.144 |
| CAGTGGAA | 0.244 |
| ATCCAATC | 0.13 |
| CCATCCGA | -0.0665 |
